Where “and” joins values, the source holds several entries; their conditions need not be identical. Equal values may be shown once. Results filed as inconclusive are left out. Calls of active or inactive are those of the source. Unless noted, calls come from the whole dose curve.
Columns and labels:
[1] = Nuclear factor erythroid 2-related factor 2/antioxidant responsive element (Nrf2/ARE) small molecule agonists: luciferase reporter gene qHTS assay in human keratinocytes (AID 1919969); note: nearly all actives have a fitted effect of over 35% in size; note: potency is the fitted concentration of half-maximal effect
[2] = target: Gonadotropin-releasing hormone receptor (Homo sapiens) (UniProt P30968); assay: Human gonadotropin-releasing hormone receptor (GnRHR) small molecule agonists, calcium flux assay in GnRHR-HEK293 cells (AID 1920063); note: nearly all actives have a fitted effect of over 35% in size
Sequence of Gonadotropin-releasing hormone receptor (Homo sapiens) (P30968 whole entry, looked up): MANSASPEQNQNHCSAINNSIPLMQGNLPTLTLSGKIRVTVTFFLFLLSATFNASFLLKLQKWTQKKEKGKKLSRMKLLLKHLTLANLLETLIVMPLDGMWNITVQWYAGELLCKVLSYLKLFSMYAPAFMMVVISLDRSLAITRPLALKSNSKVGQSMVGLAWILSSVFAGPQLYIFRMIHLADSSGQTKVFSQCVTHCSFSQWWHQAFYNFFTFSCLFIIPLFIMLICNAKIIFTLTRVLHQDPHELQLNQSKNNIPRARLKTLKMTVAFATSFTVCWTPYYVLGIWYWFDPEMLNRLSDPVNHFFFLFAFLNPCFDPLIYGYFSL
Outline: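 HEK293 cells stably expressing human GnRHR were dye-loaded for 1 h at 37 C. Compound was added in agonist mode and fluorescence (Ex/Em 480/540) recorded kinetically for 3 min. Fifteen concentrations, triplicates.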

[3] = target: KiSS-1 receptor (Homo sapiens) (UniProt Q969F8); assay: Human kisspeptin (KISS1R) small molecule agonists, calcium flux assay in KISS1R-HEK293 cells (AID 1920064; active = well fitted activation curve with a large enough effect in the repeat runs)
Sequence of KiSS-1 receptor (Homo sapiens) (Q969F8 whole entry, looked up): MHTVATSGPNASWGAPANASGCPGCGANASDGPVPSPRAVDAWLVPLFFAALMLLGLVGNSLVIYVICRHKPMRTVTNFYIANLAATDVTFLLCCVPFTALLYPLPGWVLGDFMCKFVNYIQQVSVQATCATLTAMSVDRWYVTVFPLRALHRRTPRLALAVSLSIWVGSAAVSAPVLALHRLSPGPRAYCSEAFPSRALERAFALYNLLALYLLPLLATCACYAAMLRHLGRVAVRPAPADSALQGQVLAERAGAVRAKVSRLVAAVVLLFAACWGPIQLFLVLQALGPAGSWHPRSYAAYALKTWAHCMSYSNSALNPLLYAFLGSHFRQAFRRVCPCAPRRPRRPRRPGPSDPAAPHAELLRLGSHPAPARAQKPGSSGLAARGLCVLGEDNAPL
Outline: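 HEK293 cells stably expressing human KISS1R were loaded with calcium dye for 1 h at 37 C, then given compound; fluorescence (Ex/Em 480/540) was read kinetically for 3 min. Fifteen concentrations, triplicate.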

[4] = G protein-coupled receptor (GPCR) small molecule agonists, calcium flux assay: HEK293 wild type cell line counter screen (AID 1920065)
Outline: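 Wild-type HEK293 cells plated 18 h, loaded with calcium dye 1 h at 37 C, then compounds added in agonist mode (ATP as positive control). Kinetic fluorescence Ex/Em 480/540 recorded 3 min at 1 sec intervals; 15 concentrations, triplicate.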

[5] = p53 small molecule agonists, cell-based qHTS assay with human liver microsomes: qHTS cell viability counter screen (AID 1963579); note: nearly all actives have a fitted effect of over 45% in size; note: potency is the fitted concentration of half-maximal effect
Outline: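 Metabolic activation used human liver microsomes and NADPH, both 0.5 mg/mL final, over 16 hours at 37 C on p53RE-bla cells (4,000/well). Cytotoxicity measured by CellTiter-Glo luminescence, 30 min at room temperature.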

[6] = p53 small molecule agonists, cell-based qHTS assay with rat liver microsomes: qHTS cell viability counter screen (AID 1963580); note: nearly all actives have a fitted effect of over 45% in size; note: potency is the fitted concentration of half-maximal effect
Outline: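 Intracellular ATP, by CellTiter-Glo luminescence, defines viability. HCT-116 p53RE-bla cells, 4,000 per well, were compound-treated in the presence of rat liver microsomes and NADPH for 16 h at 37 C.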

[7] = p53 small molecule agonists, cell-based qHTS assay: qHTS cell viability counter screen (AID 1963581); note: nearly all actives have a fitted effect of over 45% in size; note: potency is the fitted concentration of half-maximal effect
Outline: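 p53RE-bla HCT-116 cells, compounds added 5 h after plating and incubated 16 h at 37 C. Cytotoxicity measured in the same wells as intracellular ATP by CellTiter-Glo luminescence after 30 min at room temperature.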

[8] = cAMP Responsive Elements (CRE) small molecule antagonists, cell-based qHTS assay (AID 1963591; active = well fitted inhibition curve with a large enough effect in the signal ratio in the repeat runs, not every such curve was filed as active; the % refers to the signal ratio)
Outline: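 CRE-bla HEK293T cells plated 18 h, then given compound plus NKH477 at 0.25 uM final for 3 h at 37C. Beta-lactamase reporter read with LiveBLAzer B/G FRET substrate after 2 h at room temperature.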

[9] = target: Beta-2 adrenergic receptor (Homo sapiens) (UniProt P07550); assay: Adrenergic beta2 receptor (ADRB2) small molecule antagonists, cell-based qHTS assay (AID 1963592); note: series mostly up to about 92 µM; nearly all actives have a fitted effect of over 50% in size
Sequence of Beta-2 adrenergic receptor (Homo sapiens) (P07550 whole entry, looked up): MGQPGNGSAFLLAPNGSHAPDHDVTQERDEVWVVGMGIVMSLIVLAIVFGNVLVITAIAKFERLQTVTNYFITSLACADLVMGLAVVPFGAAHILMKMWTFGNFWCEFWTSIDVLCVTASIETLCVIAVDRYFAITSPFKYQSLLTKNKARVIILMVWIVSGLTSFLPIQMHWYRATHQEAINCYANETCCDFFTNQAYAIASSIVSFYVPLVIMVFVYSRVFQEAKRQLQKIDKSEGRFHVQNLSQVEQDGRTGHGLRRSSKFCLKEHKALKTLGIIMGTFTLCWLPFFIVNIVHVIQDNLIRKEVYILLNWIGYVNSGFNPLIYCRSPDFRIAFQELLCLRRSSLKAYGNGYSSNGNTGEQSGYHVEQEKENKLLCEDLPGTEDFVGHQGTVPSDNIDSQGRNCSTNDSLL
Outline: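 Cells (CHO, stable ADRB2 overexpression) incubated 18-20hr at 37C; compounds added from DMSO; agonist mix (1nM isoproterenol, 100uM IBMX, 25uM Ro-20-1724) added; 0.5hr RT; d2-cAMP and anti-cAMP-cryptate added; 1hr RT; 665/615 nm read.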

[10] = target: Beta-2 adrenergic receptor (Homo sapiens) (UniProt P07550); assay: Adrenergic beta2 receptor (ADRB2) small molecule agonists, cell-based qHTS assay (AID 1963593);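 note: CHO cells stably overexpressing human ADRB2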
Outline: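 CHO cells stably over-expressing ADRB2 were plated overnight at 37C, then dosed with compounds plus a stimulation mix containing 100uM IBMX and 25uM Ro-20-1724 for 0.5hr at room temperature. cAMP was measured by HTRF competition, 1hr.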

[11] = target: D(2) dopamine receptor (Homo sapiens) (UniProt P14416); assay: Dopamine D2 receptor (DRD2) small molecule agonists, cell-based qHTS assay (AID 1963594); note: nearly all actives have a fitted effect of over 35% in size
Sequence of D(2) dopamine receptor (Homo sapiens) (P14416 whole entry, looked up): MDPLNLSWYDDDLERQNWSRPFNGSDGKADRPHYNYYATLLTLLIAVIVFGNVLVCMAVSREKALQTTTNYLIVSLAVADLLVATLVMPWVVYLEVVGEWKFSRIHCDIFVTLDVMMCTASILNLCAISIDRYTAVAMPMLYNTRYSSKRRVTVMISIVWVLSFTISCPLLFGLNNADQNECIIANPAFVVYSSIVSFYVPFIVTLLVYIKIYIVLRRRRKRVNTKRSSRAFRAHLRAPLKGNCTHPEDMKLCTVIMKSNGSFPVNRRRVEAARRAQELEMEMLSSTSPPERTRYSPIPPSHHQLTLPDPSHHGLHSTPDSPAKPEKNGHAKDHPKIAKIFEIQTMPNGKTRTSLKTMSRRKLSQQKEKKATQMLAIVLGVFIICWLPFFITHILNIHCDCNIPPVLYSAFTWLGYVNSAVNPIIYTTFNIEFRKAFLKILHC
Outline: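 cAMP accumulation in DRD2-HEK293 cells measured by HTRF after 1 h detection; compounds added 10 min before NKH477 (200nM […]) forskolin-analogue stimulation, 30 min at room temperature, with Ro20-1724 present at 0.1 mM final.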

[12] = target: D(2) dopamine receptor (Homo sapiens) (UniProt P14416); assay: Dopamine D2 receptor (DRD2) small molecule antagonists, cell-based qHTS assay (AID 1963595; active = well fitted inhibition curve with a large enough effect in the signal ratio in the repeat runs, with a control signal flat; the % refers to the signal ratio)
Outline: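 Cells were plated and grown for 24 h at 37 °C. Ro20-1724 (0.1 mM final) went in first, then compound for 10 min. NKH477 (200 nM) with quinpirole (12 nM) followed for 30 min at RT, then HTRF detection reagents for 1 h.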

[13] = target: 5-hydroxytryptamine receptor 2A (Homo sapiens) (UniProt P28223); assay: 5-hydroxytryptamine receptor 2A (HTR2A) small molecule agonists, cell-based qHTS assay (AID 1963587); note: nearly all actives have a fitted effect of over 30% in size
Sequence of 5-hydroxytryptamine receptor 2A (Homo sapiens) (P28223 whole entry, looked up): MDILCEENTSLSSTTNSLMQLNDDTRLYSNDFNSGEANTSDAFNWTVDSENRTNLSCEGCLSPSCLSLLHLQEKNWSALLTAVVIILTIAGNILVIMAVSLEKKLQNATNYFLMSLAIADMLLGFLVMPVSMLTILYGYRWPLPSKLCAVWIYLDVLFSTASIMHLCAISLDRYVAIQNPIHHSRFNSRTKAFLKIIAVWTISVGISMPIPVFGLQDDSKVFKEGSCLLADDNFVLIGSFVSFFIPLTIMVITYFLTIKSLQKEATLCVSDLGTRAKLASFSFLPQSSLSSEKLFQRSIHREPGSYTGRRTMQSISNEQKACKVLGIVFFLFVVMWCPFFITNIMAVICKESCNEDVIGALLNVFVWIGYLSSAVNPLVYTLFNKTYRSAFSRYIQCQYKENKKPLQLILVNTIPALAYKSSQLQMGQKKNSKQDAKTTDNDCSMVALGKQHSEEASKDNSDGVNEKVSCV
Outline: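 Kinetic calcium-flux fluorescence (2 min, 1 sec intervals) after compound addition in agonist mode. HTR2A-CHO cells were cultured 18 h, then dye-loaded 1 h at 37 C.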

[14] = target: Muscarinic acetylcholine receptor M1 (Homo sapiens) (UniProt P11229); assay: Cholinergic receptor muscarinic 1 (CHRM1) small molecule agonists, cell-based qHTS assay (AID 1963589); note: nearly all actives have a fitted effect of over 35% in size
Sequence of Muscarinic acetylcholine receptor M1 (Homo sapiens) (P11229 whole entry, looked up): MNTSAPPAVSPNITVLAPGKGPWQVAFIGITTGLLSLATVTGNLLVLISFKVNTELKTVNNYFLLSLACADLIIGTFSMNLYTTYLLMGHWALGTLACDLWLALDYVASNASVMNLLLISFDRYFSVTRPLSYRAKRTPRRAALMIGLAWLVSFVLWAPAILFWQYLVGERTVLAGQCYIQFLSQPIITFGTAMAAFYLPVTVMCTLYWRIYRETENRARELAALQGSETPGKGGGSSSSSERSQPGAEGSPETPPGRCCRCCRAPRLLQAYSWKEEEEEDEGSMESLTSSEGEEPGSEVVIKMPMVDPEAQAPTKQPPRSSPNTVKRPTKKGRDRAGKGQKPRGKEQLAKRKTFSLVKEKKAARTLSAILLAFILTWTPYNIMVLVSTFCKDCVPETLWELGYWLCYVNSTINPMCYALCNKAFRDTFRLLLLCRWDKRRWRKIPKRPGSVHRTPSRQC
Outline: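 CHO cells stably expressing human CHRM1 were loaded with calcium dye for 1 h at 37 C, then compound was added in agonist mode. Intracellular calcium fluorescence was followed kinetically at 1 s intervals. Fifteen concentrations were tested in three independent runs.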

[15] = cAMP Responsive Elements (CRE) small molecule agonists, cell-based qHTS assay (AID 1963590)
Outline: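 CRE-bla HEK 293T cells, 2,000/well in DMEM with 10% dialyzed FBS and 25 mM HEPES, pre-incubated 18 h at 37 C, then exposed to compound 3 h at 37 C. Beta-lactamase reporter read with LiveBLAzer B/G FRET substrate after 2 h at room temperature.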

[16] = target: 5-hydroxytryptamine receptor 2A (Homo sapiens) (UniProt P28223); assay: 5-hydroxytryptamine receptor 2A (HTR2A) small molecule antagonists, cell-based qHTS assay (AID 1963586); note: nearly all actives have a fitted effect of over 45% in size
Outline: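 Antagonist-mode intracellular calcium assay: DOI (4 nM) added after 5 min compound pre-incubation at room temperature to dye-loaded HTR2A-CHO cells. Fluorescence followed for 3 min, sampled every second.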

[17] = target: Muscarinic acetylcholine receptor M1 (Homo sapiens) (UniProt P11229); assay: Cholinergic receptor muscarinic 1 (CHRM1) small molecule antagonists, cell-based qHTS assay (AID 1963588); note: nearly all actives have a fitted effect of over 40% in size; note: potency is the fitted concentration of half-maximal effect
Outline: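 CHRM1-CHO calcium-flux assay, antagonist mode. Cells were seeded 18 h, dye-loaded 1 h at 37 C and given compound for 5 min at RT, then acetylcholine was added at 50nM. FDSS fluorescence was read 3 min; 15 concentrations, three runs.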

[18] = p53 small molecule agonists, cell-based qHTS assay (AID 1963582; active = well fitted activation curve with a large enough effect in the signal ratio in the repeat runs, not every such curve was filed as active; the % refers to the signal ratio)
Outline: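 p53RE-bla reporter cells, compounds added in DMSO after 5 h plating, incubated 16 h at 37 C. Beta-lactamase read via 2 h room-temperature LiveBLAzer B/G FRET substrate, fluorescence intensity.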

Measured: Potency

N#Cc1ccc(C(c2ccc(C#N)cc2)n2cncn2)cc1
inactive: [1] | [2] | [3] | [4] | [5] | [6] | [7] | [8] | [9] | [10] | [11] | [12]

CCN[C@H]1C[C@H](C)S(=O)(=O)c2sc(S(N)(=O)=O)cc21
inactive: [1] | [2] | [3] | [4] | [5] | [6] | [7] | [13] | [14] | [15] | [8] | [10] | [11] | [12]

CC1(C)CCC[C@]2(C)[C@H]3CCO[C@]3(C)CC[C@@H]12
inactive: [1] | [2] | [3] | [4] | [5] | [6] | [7] | [16] | [13] | [17] | [15] | [8] | [9] | [10] | [11] | [12]

CNc1ccc([N+](=O)[O-])cc1
inactive: [1] | [2] | [3] | [4] | [5] | [6] | [7] | [16] | [13] | [17] | [14] | [15] | [8] | [9] | [10] | [11] | [12]

CC(=O)SCC(CC(=O)c1ccc(C)cc1)C(=O)O (stereo unspecified)
inactive: [1] | [2] | [3] | [4] | [5] | [6] | [7] | [16] | [13] | [17] | [14] | [8] | [9] | [10] | [11] | [12]

CCN(Cc1cccc(S(=O)(=O)O)c1)c1ccc(C(=C2C=CC(=[N+](CC)Cc3cccc(S(=O)(=O)O)c3)C=C2)c2ccc(O)cc2S(=O)(=O)[O-])cc1
active: [5] 24.8 µM | [6] 24.8 µM | [7] 11.1 µM
inactive: [1] | [2] | [3] | [4] | [16] | [13] | [17] | [14] | [15] | [8]

O=S(=O)(O)c1cc(I)c(O)c2ncccc12
inactive: [1] | [2] | [3] | [4] | [5] | [6] | [7] | [18] | [16] | [13] | [17] | [15] | [8] | [9] | [12]

c1ccc(CN(Cc2ccccc2)Cc2ccccc2)cc1
active: [1] 54.4 µM
inactive: [2] | [3] | [4] | [5] | [6] | [7] | [16] | [17] | [14] | [15] | [8] | [9] | [10] | [11]

CC1=C(CC(=O)O)c2cc(F)ccc2/C1=C\c1ccc(S(C)(=O)=O)cc1
inactive: [1] | [2] | [3] | [4] | [5] | [6] | [7] | [9] | [11]

CN1CCC(Nc2ncc3ncnc(Nc4ccc(F)c(Cl)c4)c3n2)CC1
active: [17] 8.18 µM
inactive: [1] | [2] | [3] | [4] | [5] | [6] | [16] | [13] | [14] | [9] | [11] | [12]

COc1ccc2nc(S(=O)Cc3ncc(C)c(OC)c3C)[nH]c2c1 (stereo unspecified)
active: [1] 67.8 µM and 26.6 µM
inactive: [2] | [3] | [4] | [5] | [6] | [7] | [8] | [9] | [11] | [12]

C/C=C(\C)C(C)=O
inactive: [1] | [2] | [3] | [4] | [5] | [6] | [7] | [16] | [13] | [17] | [14] | [15] | [8] | [9] | [10] | [11] | [12]

C1COCO1
inactive: [1] | [2] | [3] | [4] | [5] | [6] | [7] | [16] | [13] | [17] | [14] | [8] | [9] | [10] | [11] | [12]

CC(=O)OCC1=C(C(=O)O)N2C(=O)[C@@H](NC(=O)CSc3ccncc3)[C@H]2SC1
inactive: [1] | [2] | [3] | [4] | [5] | [6] | [7] | [16] | [13] | [17] | [14] | [15] | [8] | [9] | [10] | [11] | [12]

Source: PubChem BioAssay (Tox21)
